Laboratory results reported in PubChem BioAssay AID1236 (Emory University Molecular Libraries Screening Center, 2008).
Screen size: about 220,000 compounds; about 800 (0.36%) were called active. The sample holds actives, similar compounds and a random draw of the others, so the mix is not that of the screen. Unmarked numbers belong to inactive results.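 Rule for the calls: active = inhibition above about 50% (limit read from the data); inactive = the rest.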

tested on: calpain II (m-calpain), Sus scrofa; experiment: m-calpain protease activity blockers – biochemical, fluorogenic peptide substrate, 1536-well, primary screen (AID 1236); details: purified calpain II, 30 min, at 16 µM, stronger effect = higher value

SMILES | inhibition
CC(O)C(NS(=O)(=O)c1ccc(Cl)cc1)C(=O)OCc1cc([N+](=O)[O-])cc2c1OCOC2 (stereo not given) | -6.26%
Cc1ccc(NC2=C(Cl)C(=O)OC2OC(=O)c2ccccc2C)cc1 (stereo not given) | 66.5% (active)
C/C(=N\NC(=S)NC(C)C)c1ccc(C(C)(C)C)cc1 | 6.32%
Cc1cc(C)c2nc(-c3cccnc3)cc(C(=O)Nc3ccc(S(=O)(=O)Nc4onc(C)c4C)cc3)c2c1 | 55.4% (active)
Cc1ccc(N2CCN(/N=C/c3cccs3)CC2)cc1 | -29.6%
CC1=NNC(=O)C1CCC(=O)N/N=C(\C)c1ccc(Cl)cc1 (stereo not given) | -20.4%
Nc1ccccc1SC(C[N+](=O)[O-])c1ccccc1 (stereo not given) | 2.09%
CC1CC1C(=O)OCC(=O)c1c(N)n(C)c(=O)n(C)c1=O (stereo not given) | 3.06%
Cn1c(N)c(C(=O)COC(=O)c2cnc(Cl)c(Cl)c2)c(=O)n(C)c1=O | 69% (active)
CNc1nc(SC)nc(N(C#N)CC(=O)OC)n1 | -4.33%
COc1ccc(O[C@H]2C=C[C@@H](c3ccccc3)O[C@@H]2CO/N=C/C[C@@H]2C=C[C@H](OC(C)=O)[C@@H](COC(C)=O)O2)cc1 | 27%
c1ccc(-c2cc(N3CCCCC3)c3ccccc3n2)cc1 | 50.5% (active)
Cc1ccc(C)c2c1cc(C)c1nnc(SCC(=O)Nc3cccc(C(=O)O)c3)n12 | -13.6%
CC(=NCc1ccco1)c1c(C(F)(F)F)[nH]n(-c2nc3ccccc3s2)c1=O | -91.3%
CCNC(=O)N1c2ccccc2Sc2ccccc21 | -4.08%
CCC(C(=O)OCC(=O)Nc1c(Cl)cc(Cl)cc1Cl)c1ccccc1 (stereo not given) | 11.9%
CCOC(=O)c1c(C)nn(-c2ncccc2NC(=O)CCC(=O)O)c1C | 10.4%
Nc1ccc(Cl)c(S(=O)(=O)Nc2ccccc2Cl)c1 | -15%
CC(C)(C)c1cc(C(=O)NN)n(Cc2ccc(Cl)cc2Cl)n1 | 17.2%
NCCCCCC(=O)N/N=C/c1ccc2nccnc2c1 | -3.28%
CSCc1cc(N2CCOCC2)nc(SCc2ccc(Cl)cc2Cl)n1 | 53.9% (active)
CCOC(=O)CN/C=C(\C#N)c1ccc(F)cc1 | -15.5%
O=C(COC(=O)CCCSc1nc2ccccc2[nH]1)Nc1ccc(Oc2ccccc2)cc1 | 51.3% (active)
Cc1ccc(OCCCn2c(=O)oc3ccccc32)cc1 | 21.8%

SMILES | inhibition
O=C(Oc1cccnc1)c1cc2ccccc2oc1=O | -6.4%
Oc1c(Br)cc(/C=N/NC(=S)NCC2CCCO2)cc1Br (stereo not given) | -20.7%
CC(C)(C)NC(=O)C(=O)NN=C1CCCCCCC1 | -5.09%
COc1cccc2cc(S(=O)(=O)c3ccc(C)cc3)/c(=N/NS(=O)(=O)c3ccc(C)cc3)oc12 | -24.9%
O=C(OCc1ccc(Br)cc1)c1cccc(-c2nnc(-c3ccccc3)o2)c1 | -6.16%
O=C(O)CCn1cc(/C=C/C(=O)c2ccc(Cl)cc2)c(-c2cccc(Br)c2)n1 | 31.9%
CC(C)c1nccn1S(=O)(=O)c1cc([N+](=O)[O-])ccc1Cl | 12%
Cc1nc2ccccc2c(C)c1C(=O)c1ccc(F)cc1 | -9.43%
Fc1c(F)c(C(F)(F)F)c(F)c(F)c1N1CCN(c2ccc3nnc(C(F)(F)F)n3n2)CC1 | 58.9% (active)
C=CCn1c(-c2ccc(Cl)cc2)ccc(C#N)c1=O | -6.13%
C=CCn1c(CCc2ccc(OC(C)C)cc2)n[nH]c1=S | -15.1%
O=C1C=CC(=O)N1c1ccc(N2CCCCC2)cc1 | 2.8%
O=C(COC(=O)c1cnccn1)Nc1cccc2ccccc12 | -43.3%
COc1cc2sc(C)nc2cc1C | 2.42%
O=c1cc(O)c(-c2cccc(C(F)(F)F)c2)c(Cl)[nH]1 | 27.3%
O=c1cc(-c2ccccc2)nc(N2CCCCC2)[nH]1 | -13.8%
CCOc1c(CNCc2ccc(C(=O)O)cc2)cccc1OC | -12%
Cc1ccsc1/C=C1\SC(N2CCOCC2)=NC1=O | 15.5%
COc1ccc(OC(C)C(=O)Nc2cccnc2)cc1 (stereo not given) | -45%
COc1ccc(C(=O)O/N=C(\N)Cc2ccc(Cl)cc2Cl)cc1OC | 11.8%
O=c1c2ccccc2c(-c2ccccc2)nn1Cc1ccccc1 | 11.2%
CSCCC(NS(=O)(=O)c1ccc2c(c1)oc(=O)n2C)C(=O)NC1CCCc2ccccc21 (stereo not given) | 30.2%
Cc1ccc(NN=C2C(=O)OC(C)(C)OC2=O)c(C)c1 | 6.22%
CCOc1cc(/C=C(/C#N)c2ccc(Cl)cc2)cc(Cl)c1OCC(=O)O | 50.5% (active)

SMILES | inhibition
O=C(c1cccc(S(=O)(=O)Nc2ccccc2Cl)c1)N1CCN(C(=O)c2ccco2)CC1 | 10.2%
O=C(Nc1cccnc1)c1cc2cc(Br)ccc2oc1=O | 52.9% (active)
COc1ccc(/C=C(\NC(=O)c2ccc(OCC(C)C)cc2)C(=O)OCc2ccco2)cc1 | 14.9%
Cc1ccccc1C(=O)OC1OC(=O)C(Cl)=C1Nc1ccccc1 (stereo not given) | -2.86%
O=C(Nc1nnc(C2CC2)s1)c1ccccn1 | -3.35%
O=C(COC(=O)c1ccc(Cl)nc1)NCc1cccs1 | 13.2%
O=C(NC(=S)Nc1ccc(NC(=O)c2cccs2)cc1)c1ccc([N+](=O)[O-])cc1 | 9.92%
CC(Sc1nnnn1C1CCCCC1)C(=O)O (stereo not given) | -11.2%
CCc1nnc(NC(=O)CCCSc2nc3ccccc3[nH]2)s1 | 2.67%
Cc1cccc(N(C)C(=O)c2cc3c(=O)[nH]c4ccc(C)cc4c3s2)c1 | -47.9%
COc1ccc(-c2cc(C3CCN(c4ncccc4[N+](=O)[O-])CC3)[nH]n2)cc1 | 10.5%
CCC(C(=O)OCC(=O)Nc1ccccc1-c1ccccc1)c1ccccc1 (stereo not given) | 56.9% (active)
Cc1c(C(=O)c2cccc([N+](=O)[O-])c2)c2ccccn2c1CCC#N | 10.5%
CCCCCn1c(=O)c(C(=O)OCC)c(Cl)c2ccccc21 | -1.97%
O=C(/C=C/c1ccc(Cl)cc1)N1CCN(c2ccccc2[N+](=O)[O-])CC1 | 37.4%
CCN(CC)CCNC(=O)CCCCCn1c(=O)[nH]c2cc(C(=O)OC)ccc2c1=O | -103%
COC(=O)c1sccc1NC(=O)CC1C(=O)NCCN1C(=O)Nc1ccc(F)cc1F (stereo not given) | -15.5%
Oc1c(Cl)cc(Cl)c(Cl)c1Cc1c(O)c(Cl)cc(Cl)c1Cl | 109% (active)
O=C(COc1ccc(S(=O)(=O)N2CCCCC2)cc1)NCc1ccccn1 | -4.04%
O=C1CCN(C(=O)Nc2ccccc2)N1 | 9.94%
O=C(Nc1ccc2c(c1)CCC2)c1cccc(S(=O)(=O)N2CCN(c3ccc(F)cc3)CC2)c1 | -32.9%
COc1cc(C(=O)NCc2ccc(-n3cccc3)cc2)cc(OC)c1OC | 8.77%
CNC(=O)c1csc(Cc2c(Cl)sc3ccc(Cl)cc23)n1 | 0.86%
O=C(O)C1=C[C@H](c2cccs2)C[C@H](OCCCCO)O1 | -6.55%

SMILES | inhibition
Cc1cc(C)cc(C(=O)N(CCc2ccccc2)C2=CC3CCC(C2)N3C)c1 (stereo not given) | -21.9%
CCOC(=O)Nc1ccc(S(=O)(=O)N(C)C(C)C)cc1 | -5.03%
C=CCN(c1ccccc1C(=O)NCC(=O)OCC)S(=O)(=O)c1ccc(C)cc1 | -6.73%
O=C(NCCc1csc(-c2ccccc2)n1)c1ccccc1F | 18.7%
CCCOc1ccc(NC(=O)C2OC3OC(C)(C)OC3C3OC(C)(C)OC23)cc1 (stereo not given) | -15.2%
CCOc1ccc(C(=O)Nc2nccs2)cc1[N+](=O)[O-] | 0.78%
COc1ccc(C(=O)C2CCCN(C(=O)c3cc4nc(C)cc(C)n4n3)C2)cc1F (stereo not given) | -25.8%
CN(C(=O)CCn1c(=S)oc2ccccc21)C1CCCCC1 | 6.83%
CC(C)CNC(=O)CC(c1ccccc1)c1c(O)ccc2ccccc12 (stereo not given) | -74.9%
CC(=O)c1c(N)n(C)c(=O)n(C)c1=O | -24.4%
O=[N+]([O-])c1ccc(N2CCN(S(=O)(=O)c3ccc4ccccc4c3)CC2)cc1NCc1ccco1 | -59%
CC(C)Cc1nnc(NC(=O)CCC(=O)Nc2ccc3cn[nH]c3c2)s1 | -10.5%
N#Cc1ccc(N2Cc3ccccc3/C2=N/C(=O)Nc2ccc(Cl)cc2)cc1 | -5.24%
COc1ccc(C)cc1NC(=O)c1ccc(-c2ccc(C(C)=O)cc2)o1 | -135%
Cc1nc(-c2ccc(Cl)cc2)sc1C(=O)CBr | 27.7%
Cc1ccc(SCC(=O)c2sc(-c3ccccc3)nc2C)cc1 | 66.3% (active)
C/C(=N/NC(=S)Nc1ccccc1)c1ccc2c(c1)OCO2 | -6.26%
NC(N)=N/N=C/c1ccc(Cl)c([N+](=O)[O-])c1 | -20%
Cc1ccnc(NC(=O)Cn2ccc([N+](=O)[O-])n2)c1 | -9.6%
CCn1c(SCC(=O)N/N=C/c2ccccc2OCC(=O)O)nnc1-c1ccc(C(C)(C)C)cc1 | -10.5%
COc1cc(/C=N/O)cc(Br)c1OCc1cccc(Cl)c1 | 56.7% (active)
Cc1ccc(N2CCN(C3=NC(=O)/C(=C\c4cccs4)S3)CC2)cc1 | 76.7% (active)
Cc1cc(C(=O)OCC(=O)c2c(N)n(C)c(=O)n(C)c2=O)c(C)o1 | 32.4%
